Data: PubChem BioAssay (NCI)
About 83,000 compounds went through this panel and 20% of them were active in at least one assay; those are over-represented in the sample as a whole.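 Cells were grown in 96-well plates and exposed to the test compound at a single concentration for 48 hours; results are reported as percent growth, with values below 10 considered active.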 Calls of active or inactive are those of the source.

Each molecule was assayed on HL-60(TB) leukemia (assay: NCI-60 one-dose screen, 48 h (100 = growth as untreated, 0 = no growth, -100 = all killed)). Conditions: 10 µM unless noted.
O=C1c2cccc3c(-c4ccc(-c5nc6c7ccccc7c7ccccc7c6[nH]5)cc4)ccc(c23)C(=O)N1CCN1CCNCC1 was tested, and the growth was 82.5% (inactive).
With CCOc1ccccc1Cn1ccnc1CCc1c(Cl)c(O)cc(O)c1C(=O)OC the growth was 106% (inactive).
In the case of Cc1ccc2c(C(C[N+](=O)[O-])c3ccco3)c(-c3ccccc3)[nH]c2c1 (configuration not stated), the growth is reported as -5.69% (active).
For CC(C)(C)Nc1c(-c2c3ccccc3cc3ccccc23)nc2ccccn12, the growth was 74.4% (inactive).
In the case of C/C=C(/C)C(=O)OC1C=C(CO)C(=O)C(OC(=O)/C(C)=C\C)C1C(C)C (configuration not stated), the growth is reported as -32% (active).
With COc1ccc(CNCCCN2C(=O)c3ccc4c5c(ccc(c35)C2=O)C(=O)N(CCCNCc2ccc(OC)c(OC)c2OC)C4=O)c(OC)c1OC the growth was -61.3% (active).
CC12O[C@H](C[C@@H](O)[C@H]1O)n1c3ccccc3c3c4c(c5c6ccccc6n2c5c31)C(=O)N(CCCN)C4=O was tested, and the growth was 4.62% (active).
With Cn1cc(-c2csc(-c3cn(C(=O)OC(C)(C)C)c4ccccc34)n2)c2ccnc(Cl)c21 the growth was 67.5% (inactive).
For Cc1ccc(C(=O)Nc2cccc(F)c2)cc1NC(=O)C1(c2ncnc3[nH]ccc23)CC1, the growth was 64.7% (inactive).
COc1cc(C#Cc2ccc(=O)oc2C#Cc2ccccc2)cc(OC)c1OC was tested, and the growth was 34.2% (inactive).
For C/C(=C\C(=O)c1ccc(Cl)cc1)c1ccc(Cl)cc1, the growth was 92.5% (inactive).
O=C(Nc1ccc(Cl)c(Cl)c1)O/N=C\c1c(Cl)ccc([N+](=O)[O-])c1Cl was tested, and the growth was -61.4% (active).
In the case of c1ccc(-c2cccc(-c3ccccn3)n2)nc1, the growth is reported as -16.9% (active).
With CC(c1ccccc1)N1C(=O)CSC1=S (configuration not stated) the growth was -40.6% (active).
For NC(=O)NS(=O)(=O)c1ccc(N2N=C(C(F)(F)F)CC2c2cc(C(F)(F)F)cc(C(F)(F)F)c2)cc1 (configuration not stated), the growth was 38.7% (inactive).
In the case of CCC(C)[C@H](NC(=O)NC(=O)NC(=O)CI)C(=O)OC (some centres not stated), the growth is reported as 71.8% (inactive).
For N#Cc1c(-c2ccc(F)cc2)nc(N/N=C/c2c[nH]c3ccccc23)nc1N1CCOCC1, the growth was 2.62% (active).
In the case of CCOC(=O)c1ccc(NC(=O)NC2=NCCS2)cc1, the growth is reported as 13.5% (inactive).
In the case of Cc1cc[n+](CCCCCCCCCC[n+]2ccc(C)cc2)cc1, the growth is reported as 95.3% (inactive).
In the case of COc1ccc(Cl)c(Nc2nc3ccccc3nc2NS(=O)(=O)c2cccc(NC(=O)C(C)(C)N)c2)c1, the growth is reported as 32.6% (inactive).
With CCNc1nc(O)c(/C=C2\C=Nc3ncccc32)s1 the growth was -22.4% (active).
COc1cc2cc(NCc3ccc(F)cc3)nc(C)c2cc1OC was tested, and the growth was 31.7% (inactive).
With CC1(C)N=C(N)N=C(N)N1c1cccc(C#N)c1 the growth was 35.7% (inactive).
With Cc1nc2ccccc2n1CC1NC(=O)NC1=O (configuration not stated) the growth was 95.1% (inactive).
In the case of Nc1cc(C(=O)NC[C@H]2CN(c3ccc(N4CCC(C(=O)O)CC4)cc3)C(=O)O2)ccc1Cl, the growth is reported as 97.9% (inactive).
Oc1ccc(/C=N/NC(=S)Nc2ccccc2)nc1 was tested, and the growth was -8.79% (active).
In the case of COC(=O)[C@H](Cc1ccc(O)cc1)NC(=O)[C@@H](OC)[C@@H]1Cc2cc3cc(OC4CC(OC5CC(O)C(O)C(C)O5)C(O)C(C)O4)c(C)c(O)c3c(O)c2C(=O)[C@H]1OC1CC(OC2CC(OC3CC(C)(O)C(O)C(C)O3)C(O)C(C)O2)C(O)C(C)O1 (some centres not stated), the growth is reported as 8.2% (active).
For CC1C2CCC(C2)C1COCCOCCO (configuration not stated), the growth was 108% (inactive).
In the case of CCOC(=O)c1cnc2cc(Cl)c(F)cc2c1Nc1cccc(NS(C)(=O)=O)c1, the growth is reported as 105% (inactive).
With Cc1ccc(C)c2c1sc1nc(N3CCOCC3)c(C#N)c(=O)n12 the growth was 93.4% (inactive).
With C[C@@H]1C(=O)N(C[C@@H](Cc2ccccc2)NC(=O)OCc2ccccc2)[C@]1(Cc1ccccc1)C(=O)OCc1ccccc1 the growth was 13.1% (inactive).
With COC(=O)c1c2c(n3ccccc13)C(=O)c1ccccc1C2=O the growth was 58.6% (inactive).
C[C@H](NC(=O)c1c(N)nn2cccnc12)c1cc2cccc(C#Cc3cnn(C)c3)c2c(=O)n1-c1ccccc1 was tested, and the growth was -18.2% (active).
For Cc1ccc(-c2cc(C(=O)Nc3ccc(S(=O)(=O)N4CCCCC4)cc3)[nH]n2)c(O)c1, the growth was 48.7% (inactive).
In the case of NC(CCCC(N)C(=O)c1ccccc1)C(=O)O (configuration not stated), the growth is reported as 94.3% (inactive).
For Nc1ccc(-c2cccs2)cc1NC(=O)c1ccc(CCCC(=O)Nc2ccc(C3CC3N)cc2)cc1 (configuration not stated), the growth was 66% (inactive).
CN(C)CCOc1nc2c3cc([N+](=O)[O-])ccc3nn2c2ccccc12 was tested, and the growth was 11.7% (inactive).
